# Assay results from the supplement of paper PMC8728848.
# Many of the other results were omitted from the sample, so the strongest signals are more common in it than they were.
# Key:
# Experiment in all cases: glycan array binding signal (z-score within array); higher = stronger binding
# Conditions in all cases: glycan notation: IUPAC condensed, linker removed; mutation: R82H, R255H
# [1] = target: Gal(b1-4)GlcNAc(b1-3)Gal(b1-4)GlcNAc(b1-3)[Gal(b1-4)GlcNAc(b1-3)Gal(b1-4)GlcNAc(b1-6)]GalNAc
# Outline: (§1)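 The Consortium for Functional Glycomics database supplied 3228 glycan arrays, of which those lacking an available protein sequence were dropped. The binding signal, a within-array Z-score, was averaged across arrays of the same protein sequence and across linkers. Negative scores can be read as non-binding.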
# [2] = target: Gal4S(b1-4)GlcNAc
# Outline: as §1
# [3] = target: Gal6S(b1-3)GlcNAc6S
# Outline: as §1
# [4] = target: GalNAc(a1-3)GalNAc(b1-3)Gal(a1-4)Gal(b1-4)Glc
# Outline: as §1
# [5] = target: GalNAc(b1-3)GalNAc
# Outline: as §1
# [6] = target: GalNAc(b1-4)GlcNAc
# Outline: as §1
# [7] = target: GalNAc(b1-4)GlcNAc(b1-3)GalNAc(b1-4)GlcNAc
# Outline: as §1
# [8] = target: GlcA3S(b1-3)Gal(b1-4)GlcNAc(b1-3)Gal(b1-4)Glc
# Outline: as §1
# [9] = target: GlcNAc(b1-2)Man(a1-3)[GlcNAc(b1-4)][GlcNAc(b1-2)Man(a1-6)]Man(b1-4)GlcNAc(b1-4)[Fuc(a1-6)]GlcNAc
# Outline: as §1
# [10] = target: GlcNAc(b1-3)Gal(b1-4)GlcNAc(b1-3)Gal(b1-4)GlcNAc(b1-2)[GlcNAc(b1-3)Gal(b1-4)GlcNAc(b1-3)Gal(b1-4)GlcNAc(b1-6)]Man(a1-6)[GlcNAc(b1-3)Gal(b1-4)GlcNAc(b1-3)Gal(b1-4)GlcNAc(b1-2)Man(a1-3)]Man(b1-4)GlcNAc(b1-4)[Fuc(a1-6)]GlcNAc
# Outline: as §1
# [11] = target: GlcNAc(b1-3)Gal(b1-4)GlcNAc(b1-3)Gal(b1-4)GlcNAc(b1-3)Gal(b1-4)GlcNAc(b1-2)Man(a1-3)[GlcNAc(b1-3)Gal(b1-4)GlcNAc(b1-3)Gal(b1-4)GlcNAc(b1-3)Gal(b1-4)GlcNAc(b1-2)Man(a1-6)]Man(b1-4)GlcNAc(b1-4)GlcNAc
# Outline: as §1
# [12] = target: GlcNAc(b1-3)Gal(b1-4)GlcNAc(b1-3)Gal(b1-4)GlcNAc(b1-3)Gal(b1-4)GlcNAc(b1-2)[GlcNAc(b1-3)Gal(b1-4)GlcNAc(b1-3)Gal(b1-4)GlcNAc(b1-3)Gal(b1-4)GlcNAc(b1-6)]Man(a1-6)[GlcNAc(b1-3)Gal(b1-4)GlcNAc(b1-3)Gal(b1-4)GlcNAc(b1-3)Gal(b1-4)GlcNAc(b1-2)Man(a1-3)]Man(b1-4)GlcNAc(b1-4)[Fuc(a1-6)]GlcNAc
# Outline: as §1
# [13] = target: GlcNAc(b1-3)Gal(b1-4)GlcNAc(b1-3)Gal(b1-4)GlcNAc(b1-3)Gal(b1-4)GlcNAc(b1-3)Gal(b1-4)GlcNAc(b1-2)Man(a1-3)[GlcNAc(b1-3)Gal(b1-4)GlcNAc(b1-3)Gal(b1-4)GlcNAc(b1-3)Gal(b1-4)GlcNAc(b1-3)Gal(b1-4)GlcNAc(b1-2)Man(a1-6)]Man(b1-4)GlcNAc(b1-4)GlcNAc
# Outline: as §1
# [14] = target: GlcNAc(b1-3)Gal(b1-4)GlcNAc(b1-3)Gal(b1-4)GlcNAc(b1-3)Gal(b1-4)GlcNAc(b1-3)Gal(b1-4)GlcNAc(b1-2)Man(a1-3)[GlcNAc(b1-3)Gal(b1-4)GlcNAc(b1-3)Gal(b1-4)GlcNAc(b1-3)Gal(b1-4)GlcNAc(b1-3)Gal(b1-4)GlcNAc(b1-2)Man(a1-6)]Man(b1-4)GlcNAc(b1-4)[Fuc(a1-6)]GlcNAc
# Outline: as §1
# [15] = target: GlcNAc(b1-3)Gal(b1-4)GlcNAc(b1-3)Gal(b1-4)GlcNAc(b1-3)Gal(b1-4)GlcNAc(b1-3)Gal(b1-4)GlcNAc(b1-2)[GlcNAc(b1-3)Gal(b1-4)GlcNAc(b1-3)Gal(b1-4)GlcNAc(b1-3)Gal(b1-4)GlcNAc(b1-3)Gal(b1-4)GlcNAc(b1-6)]Man(a1-6)[GlcNAc(b1-3)Gal(b1-4)GlcNAc(b1-3)Gal(b1-4)GlcNAc(b1-3)Gal(b1-4)GlcNAc(b1-3)Gal(b1-4)GlcNAc(b1-2)Man(a1-3)]Man(b1-4)GlcNAc(b1-4)[Fuc(a1-6)]GlcNAc
# Outline: as §1
# [16] = target: GlcNAc(b1-3)Gal(b1-4)GlcNAc(b1-6)[Gal(b1-3)]GalNAc
# Outline: as §1
# [17] = target: GlcNAc(b1-4)GlcNAc(b1-4)GlcNAc
# Outline: as §1
# [18] = target: Man(a1-2)Man(a1-6)[Man(a1-3)]Man(a1-6)[Man(a1-2)Man(a1-2)Man(a1-3)]Man
# Outline: as §1
# [19] = target: Man(a1-3)[Man(a1-6)]Man
# Outline: as §1
# [20] = target: Man(a1-3)[Man(a1-6)]Man(a1-6)[Man(a1-2)Man(a1-3)]Man(b1-4)GlcNAc(b1-4)GlcNAc
# Outline: as §1
# [21] = target: Neu5Ac(a2-3)Gal
# Outline: as §1
# [22] = target: Neu5Ac(a2-3)Gal(b1-3)GlcNAc
# Outline: as §1
# [23] = target: Neu5Ac(a2-3)Gal(b1-3)GlcNAc(b1-2)Man(a1-3)[Neu5Ac(a2-3)Gal(b1-3)GlcNAc(b1-2)Man(a1-6)]Man(b1-4)GlcNAc(b1-4)GlcNAc
# Outline: as §1
# [24] = target: Neu5Ac(a2-3)Gal(b1-4)GlcNAc(b1-3)Gal(b1-4)GlcNAc(b1-3)Gal(b1-4)GlcNAc
# Outline: as §1
# [25] = target: Neu5Ac(a2-3)Gal(b1-4)GlcNAc(b1-3)Gal(b1-4)GlcNAc(b1-3)[Neu5Ac(a2-3)Gal(b1-4)GlcNAc(b1-3)Gal(b1-4)GlcNAc(b1-6)]GalNAc
# Outline: as §1
# [26] = target: Neu5Ac(a2-6)Gal(b1-4)GlcNAc(b1-3)GalNAc
# Outline: as §1
# [27] = target: Neu5Ac(a2-6)Gal(b1-4)GlcNAc6S
# Outline: as §1
# [28] = target: Neu5Ac(a2-8)Neu5Ac(a2-3)[GalNAc(b1-4)]Gal(b1-4)Glc
# Outline: as §1
binder,measurement,setting,value
"Gal 8 (Mus musculus), Q9JL15 (protein) MGGSHHHHHHGMASMLSLNNLQNIIYNPIIPYVGTITEQLKPGSLIVIRGHVPKDSERFQVDFQLGNSLKPRADVAFHFNPHFKRSSCIVCNTLTQEKWGWEEITYDMPFRKEKSFEIVFMVLKNKFQVAVNGRHVLLYAHRISPEQIDTVGIYGKVNIHSIGFRFSSASALPHTLGDLQSMETSALGLTQINRENIQKPGKLQLSLPFEARLNASMGPGRTVVIKGEVNTNARSFNVDLVAGKTRDIALHLNPHLNVKAFVRNSFLQDAWGEEERNITCFPFSSGMYFEMIIYCDVREFKVAINGVHSLEYKHRFKDLSSIDTLSVDGDIRLLDVRSW",glycan array binding signal (z-score),[1],0.053
same,glycan array binding signal (z-score),[2],-0.22
same,glycan array binding signal (z-score),[3],-0.186
same,glycan array binding signal (z-score),[4],-0.214
same,glycan array binding signal (z-score),[5],-0.259
same,glycan array binding signal (z-score),[6],-0.245
same,glycan array binding signal (z-score),[7],-0.271
same,glycan array binding signal (z-score),[8],-0.198
same,glycan array binding signal (z-score),[9],-0.278
same,glycan array binding signal (z-score),[10],5.44
same,glycan array binding signal (z-score),[11],4.25
same,glycan array binding signal (z-score),[12],4.84
same,glycan array binding signal (z-score),[13],7.01
same,glycan array binding signal (z-score),[14],6.24
same,glycan array binding signal (z-score),[15],6.71
same,glycan array binding signal (z-score),[16],-0.251
same,glycan array binding signal (z-score),[17],-0.255
same,glycan array binding signal (z-score),[18],-0.276
same,glycan array binding signal (z-score),[19],-0.24
same,glycan array binding signal (z-score),[20],-0.246
same,glycan array binding signal (z-score),[21],-0.259
same,glycan array binding signal (z-score),[22],-0.217
same,glycan array binding signal (z-score),[23],0.022
same,glycan array binding signal (z-score),[24],-0.148
same,glycan array binding signal (z-score),[25],-0.255
same,glycan array binding signal (z-score),[26],-0.062
same,glycan array binding signal (z-score),[27],-0.2
same,glycan array binding signal (z-score),[28],-0.268
